In the library only some 7.9% were active in any assay of this set; here they are far more common.
HCV inhibitor: inhibitors of hepatitis C virus infection; Huh7.5.1 HCVcc-Cre infection, luciferase reporter, 44 h; Potency, µM (titrated, usually from 41.8 µM), hits mostly inhibitors; actives 3.4% (n = 340,000); active means well fitted inhibition curve with a large enough effect; inconclusive means small, poorly fitted or top-dose-only effect, or another doubt; inactive means no such curve, though single readings can be large or run the other way
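Whole-lifecycle infectious HCVcc-Cre system; cells 1,000/well, compound then virus (~0.5 moi) added 4 h after plating, 44 h culture. Luciferase read 15 sec following 15 min substrate incubation, room temp.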
HCMV antiviral: blocks human cytomegalovirus replication; HFF cells, HCMV-luciferase reporter, 72 h; active compounds read low; activity change, negative = inhibition, % at 57.5 µM; actives 4.5% (n = 410,000); AID 1259415; in the data active means activity change below about -60%; inconclusive means no clear call, values can overlap the other calls; inactive means above about -39%
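Human foreskin fibroblasts infected with luciferase-reporter HCMV at MOI 1 PFU/cell, compounds at two doses. Luciferase measured 72 h post infection; normalized to buffer-only basal and Salinomycin (10uM) controls.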
FMDV antiviral: blocks foot and mouth disease virus; Potency, µM (top dose mostly 57.9 µM), hits mostly inhibitors; FMDV antiviral cell-based qHTS; actives 1.2% (n = 410,000); calls by dose curve; tested in HEK293T cells; further: read-out not given here; nearly all actives have a fitted effect of over 45% in size
Marburg entry inh: inhibitors of Marburg virus binding or cell entry; Marburg virus pseudotyped entry inhibition, cell reporter; Potency, µM (top dose mostly 37.8 µM), usual class: inhibitors; actives 1.8% (n = 300,000); AID 540276; calls by dose curve; tested in HEK293 cells
LASV entry inh: inhibitors of Lassa virus binding or cell entry; Lassa virus pseudotype entry inhibition, cell reporter; Potency, µM (highest dose often 37.9 µM), usual class: inhibitors; actives 1.2% (n = 300,000); calls by dose curve; tested in HEK293 cells; further: nearly all actives have a fitted effect of over 50% in size
Numbers stand for hits; i = inactive; ? = inconclusive; nt = no result given; ! = repeats disagree; [ ] = remark or other dose.

SMILES	HCV inhibitor	HCMV antiviral	FMDV antiviral	Marburg entry inh	LASV entry inh
CN(c1ccccc1)S(=O)(=O)c1cccc(NC(=O)CN2C(=O)NC3(CCCCC3)C2=O)c1	3.2µM	i	i	nt	nt
O=C1COc2ccc(C(=O)COC(=O)CCSc3ccc(Cl)cc3)cc2N1	i	i	i	i	?
CCCCCC(=O)c1cc(CC(C(=O)OC)C(=O)OC)cc2cc(OC)c(OC)cc12	nt	nt	nt	i	nt
O=[N+]([O-])c1ccc(Sc2cccc3cccnc23)c([N+](=O)[O-])c1	i	-106	?	nt	nt
O=C(c1csc(Nc2ccccc2Cl)n1)N1CCCC1	i	-93	i	?	i
CC(C)(C)c1ccc(OCC(=O)NCC2(N3CCOCC3)CCCCC2)cc1	nt	-73	?	?	?
Cc1ccccc1Cn1c(=O)n(Cc2ccc(Cl)cc2)c(=O)c2cccnc21	nt	i	i	i	nt
CC1CCN(c2nc3nonc3nc2Nc2ccc(F)cc2)CC1	11.2µM	?	28.2µM	?	?
CCCCCn1c(=O)[nH]c2cc(C(=O)N3CCN(c4cccc(C)c4)C(C)C3)ccc2c1=O (stereo not given)	nt	i	16µM	?	?
Cc1cc2nc(-c3ccc(SCC(=O)Nc4nccs4)nc3)[nH]c2cc1C	i	?	i	i	?
Cc1cc(C(=O)COc2cccnc2[N+](=O)[O-])c(C)n1-c1ccccc1F	i	-97.3	i	nt	nt
Cn1c(N2CCN(c3ccccn3)CC2)nc2c1c(=O)n(Cc1ccc(Cl)cc1)c(=O)n2C	i	-84	20µM	i	i
NC(=O)C1CCCN(C(=O)Nc2cccc3ccccc23)C1 (stereo not given)	i	-64	i	i	i
Cc1cc(N2CCN(C)CC2)nc2ccc(NC(=S)N3CCN(c4ccc(F)cc4)CC3)cc12	10µM	i	i	nt	nt
O=C(CCl)Nc1cc(S(=O)(=O)N2CCCCCC2)ccc1Cl	35.5µM	-64.1	?	?	?
CC1CCN(C(=O)Cn2c3ccccc3c3nc4n(c(=O)c32)CCCS4)CC1	i	-61	i	i	i
CCOC(=O)C1(CC2CC2)CCN(Cc2cnc(-c3ccc(OC)cc3)nc2)CC1	?	-62	?	?	i
Cc1ccc(-c2c[nH]c(=S)n2-c2ccccc2)cc1	i	i	i	nt	nt
O=C(CN1CCN(Cc2ccc(F)cc2Cl)C1=O)NCCCN1CCOCC1	i	i	i	nt	nt
O=C(c1ccc(N2CCC(NCCCn3ncc4ccccc43)CC2)cc1)N1CCc2ccccc2C1	nt	nt	i	nt	nt
CCc1ccc(CN(C)Cc2c(C(=O)N3CCOCC3)nc3c(C)cccn23)nc1	nt	i	i	nt	nt
CC(C)(C)c1ccc(C(=O)N2CCC(c3noc(-c4ccc(S(=O)(=O)N5CCCC5)cc4)n3)CC2)cc1	nt	i	i	i	i
CC(=O)Nc1ccc(NC(=O)C/C(C)=N/NC(=O)c2cccc3ccccc23)cc1	i	i	i	i	i
CC1CCC(C(C)C)C(OCC(O)CN2CCCC(C)C2)C1 (stereo not given)	?	?	?	?	5.6µM
CCN1CCN(S(=O)(=O)c2cc3c(cc2Cl)NC(=O)CO3)CC1	i	i	i	nt	nt
SMILES	HCV inhibitor	HCMV antiviral	FMDV antiviral	Marburg entry inh	LASV entry inh
O=C1NC[C@H](CCCCN2C[C@H](Cc3ccccc3)N(CCC3CCCCC3)C(=O)C2=O)N(CCC2CCCCC2)C1=O	nt	i	40µM	nt	nt
COc1ccc(/C=C\C(=O)CC(O)(c2ccccc2)C(F)(F)F)cc1 (stereo not given)	i	i	20µM	i	?
CSc1nnc(-c2sc3cc(C(F)(F)F)cnc3c2-c2ccccc2)n1C	?	?	i	1.58µM	?
CN(C)c1ccc(-c2noc(C3CCN(S(=O)(=O)c4cccc(Cl)c4)CC3)n2)cc1	?	?	i	?	?
COc1ccc(C(=O)NC(=S)NNC(=O)c2cnccn2)cc1OC	?	?	i	?	i
CCN(CC)C(=O)Oc1ccc(Cl)c2cccnc12	i	i	?	i	i
COC(=O)N1CCN(c2ccc(Cl)c(Cl)c2)CC1	i	i	?	?	?
Cc1ccc(S(=O)(=O)n2nccc2-c2c(-c3ccc(Cl)cc3)noc2C)cc1	14µM	-96	i	?	?
Cc1occc1C(=O)N/N=C/C(Br)=C\c1ccccc1	?	i	?	?	12.6µM
COC(=O)c1ccc(NC(=O)COc2ccc(C3C(C#N)=C(N)Oc4c3ccc3ccccc43)cc2OC)cc1 (stereo not given)	?	i	i	i	?
O=[N+]([O-])c1cc(S(=O)(=O)N2CCCCCC2)ccc1Cl	11.2µM	?	i	?	?
O=C(Nc1cccc(O)c1)c1cc(-c2ccccc2Cl)on1	i	i	11µM	7.1µM	5µM
CC(C)(C)NC(=O)C(c1ccc(O)cc1)N(C(=O)CCC(=O)Nc1nccs1)c1cccc(F)c1 (stereo not given)	i	i	i	2.31µM	i
CCOc1ccc(/C=C(\C#N)C(=O)Nc2sc3c(c2C(=O)OC)CCC3)cc1OC	nt	i	i	nt	i
CCCn1nc(C(=O)N2CCN(S(=O)(=O)c3ccc(C)c(C)c3)CC2)c2ccccc2c1=O	14.1µM	i	?	nt	nt
CC(C)(C)OC(=O)N(Cc1ccccc1)Cc1ccccc1OCc1ccc(NC(=O)C2CCC2)cc1	?	-90	i	nt	nt
COc1ccccc1NC(=O)N[C@H]1CC[C@@]23CCCN2C(=O)CCC[C@H]3[C@H]1C	nt	i	nt	nt	nt
CN(C)S(=O)(=O)N1CCC(c2ccc(F)cc2)C(COc2ccc3c(c2)OCO3)C1 (stereo not given)	?	i	i	2.8µM	?
O=C(c1ccc(CS(=O)(=O)c2c(Cl)cccc2Cl)o1)N1CCN(c2ccccn2)CC1	i	-65.9	?	nt	nt
Cc1ccccc1OCC(=O)OCc1cc(=O)n2nc(C3CCCCC3)sc2n1	nt	i	i	nt	i
O=C(c1ccc(Br)cc1)N(C1=NCCCCS1)c1ccccc1	i	-62.8	?	i	?
COc1ccc(Nc2nc3nonc3nc2N2CCCCC2)cc1	?	?	i	?	?
CC(C)=NNc1nc2sc3c(c2c(=O)[nH]1)CC(C)(C)OC3	i	?	i	i	7.08µM
C[C@@H](C(=O)Nc1ccc2ccccc2c1)[C@H]1C[C@]1(C)[C@H](NS(=O)(=O)c1ccc(-c2ccccc2)cc1)c1ccccc1	i[8.37 µM]	i	i	11.6µM	i
Cc1ccc(/C=N/n2c(COc3ccccc3)n[nH]c2=S)s1	i	i	i	i	6.5µM
SMILES	HCV inhibitor	HCMV antiviral	FMDV antiviral	Marburg entry inh	LASV entry inh
CC1(C)Cc2nc(Cl)c(C#N)cc2CO1	i	-99.7	i	i	i
O=C(NCc1ccco1)c1ccc2sc([C@@H]3O[C@H](CO)[C@H](O)[C@H](O)[C@H]3O)nc2c1	nt	i	i	nt	nt
CN1CCSc2ccc(C(=O)NCc3cccc(Br)c3)cc21	i	i	i	nt	nt
CCCCn1c(NC(=O)c2ccco2)c(C(=O)OCC)c2nc3ccccc3nc21	i	-69.0	nt	i	i
C[C@]12CCCC3=CC(=O)C=CC31OCC2 (stereo not given in full)	nt	i	nt	nt	nt
Cc1cccc(/C=N/NC(=O)c2c(-c3ccccc3)noc2C)c1O	?	-112.8	i	?	i
CN(C)S(=O)(=O)c1ccc2c(c1)C(=NO)c1cc(S(=O)(=O)N(C)C)ccc1-2	i	-64	i	i	i
Cc1cc(NC(=O)CN2C(=O)/C(=C/c3ccccc3F)SC2=S)no1	i	i	i	i	nt
COc1ccc2c(c1)c1ncn(Cc3ccco3)c(=O)c1n2C	11µM	-81	i	?	i
O=C(Nc1cccc(-c2csc(-c3ccccc3)n2)c1)c1cccs1	10µM	i	nt	?	?
